Sampled rows, rich in hits. Any-hit rate of the full collection: about 19%.
TDP1 cell noCPT = qHTS for Inhibitors of human tyrosyl-DNA phosphodiesterase 1 (TDP1): qHTS in cells in absence of CPT. DT40 Tdp1-/- hTDP1 cells, no CPT, ATP luminescence, 48 h. Potency, µM (top dose mostly 46.2 µM), hits mostly inhibitors. 420,000 tested, 15% active. AID 686978, 2013; also: nearly all actives have a fitted effect of over 55% in size
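Readout: luminescence from CellTiter-Glo after 30 min in the dark at RT. Cells: DT40 Tdp1-/- with stable hTDP1, 400/well. Exposure: compounds alone, ≥48 hr, 37 °C.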
HT1080NT lethal = qHTS for induction of synthetic lethality in tumor cells producing 2HG: qHTS for the HT-1080-NT fibrosarcoma cell line. HT-1080-NT fibrosarcoma viability, CellTiter-Glo ATP luminescence, 48 h. Potency, µM (doses to about 46.1 µM), most hits filed as cytotoxic. 360,000 tested, 1.6% active. AID 686970, 2013;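 also: NT is the 2HG producing partner of a matched IDH1 knockdown line; nearly all actives have a fitted effect of over 55% in size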
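HT-1080-NT; 750 cells/well; 5% FBS RPMI; 48 h compound, 37 degrees C; CellTiter-Glo luminescence; curve fitting and curve-class assignment.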
HT1080 IDH1KD tx = qHTS for induction of synthetic lethality in tumor cells producing 2HG: qHTS for the HT-1080-IDH1KD cell line. HT-1080 IDH1 knockdown viability, ATP luminescence, 48 h. Potency, µM (top dose mostly 46.1 µM), actives largely listed as cytotoxic. 360,000 tested, 2% active
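After a 2 h attachment period, IDH1KD HT-1080 cells took pin-transferred compound for 48 h at 37 °C; ATP-based luminescence after 10 min room-temperature reagent incubation reported viability.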
IL1B secr inh = qHTS for Inhibitors of Inflammasome Signaling: IL-1-beta AlphaLISA Primary Screen; THP-1 LPS/ATP IL-1B secretion, AlphaLISA, 16 h; active compounds read low; activity change, % at 57.5 µM; 360,000 tested, 4.7% active; AID 743279, 2014; in the data active = activity change below about -50%; inconclusive = mostly about -30% to -49%
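Secreted IL-1B measured by AlphaLISA bead assay after 16 h compound exposure of THP-1 cells; compounds (final up to 57.5 uM) added 1 h before LPS (250 ng/mL) and ATP (1.25 mM) stimulation; lower signal means less secretion.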
TDP1 cell CPT = qHTS for Inhibitors of human tyrosyl-DNA phosphodiesterase 1 (TDP1): qHTS in cells in presence of CPT; AID 686979, 2013; Potency, µM (series often up to 46.2 µM), usual class: inhibitors; 420,000 tested, 12% active; chicken DT40 Tdp1-/-;hTDP1 cells + 20 nM CPT, ATP luminescence, 48 h; also: nearly all actives have a fitted effect of over 55% in size
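Chicken DT40 Tdp1-/- cells stably complemented with human TDP1 were seeded at 400 cells/well in medium containing 20 nM camptothecin, exposed to pin-transferred compounds, and grown at 37 °C for at least 48 hr. Viability was read as ATP luminescence.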
Each line names hits and unclear results; the compound was inactive in the other large screens. Unless noted, calls follow the shape of the dose curve; as a rule, active = well fitted curve in the direction sought with a large enough effect; inconclusive = small, poorly fitted or top-dose-only effect, or another doubt; inactive = no such curve, though single readings can be large; an effect the other way counts as inactive or inconclusive.

Cc1ccc(-c2nnn3c2nc(Cl)c2ccccc23)cc1	TDP1 cell noCPT 4.6µM, IL1B secr inh -75, TDP1 cell CPT 2.9µM
Cc1c(NC(=O)c2cc3c(s2)-c2ccccc2OC3)cccc1[N+](=O)[O-]	TDP1 cell noCPT 18µM, HT1080NT lethal inconclusive, HT1080 IDH1KD tx inconclusive, IL1B secr inh -73, TDP1 cell CPT inconclusive
O=C(C1CCCCC1)N1C[C@H](n2cc(-c3ccc(F)cc3)nn2)[C@@H](O)C[C@@H]1c1ccccc1	none
O=C(Nc1ncc([N+](=O)[O-])s1)c1cccs1	TDP1 cell noCPT 10.3µM, HT1080NT lethal 23.1µM, HT1080 IDH1KD tx 20.6µM, TDP1 cell CPT 18.4µM
N#Cc1ccsc1NC(=O)c1ccc(Cl)c([N+](=O)[O-])c1	TDP1 cell noCPT 2.3µM, IL1B secr inh inconclusive, TDP1 cell CPT 2.9µM
CC(Oc1ccc(F)cc1)C(O)CCN(C)C (stereo not drawn)	none
CCCc1nc(-c2ccc(-c3ccc(F)cc3)cc2)no1	none
Fc1ccc(N2CCN(Cc3cnc(Cl)s3)CC2)cc1	none
O=C1N[C@H](Cc2ccccc2)COC(=O)[C@@H](Cc2ccc(F)cc2)C/C=C\C[C@H]1CC(=O)N(CCO)Cc1ccccc1	TDP1 cell noCPT 25.9µM, HT1080NT lethal inconclusive, IL1B secr inh -59.1, TDP1 cell CPT inconclusive
CN(Cc1ccccc1F)c1nc(-c2cccs2)nc2ccccc12	TDP1 cell noCPT inconclusive, TDP1 cell CPT inconclusive
CCCn1c(SCC(=O)Nc2cccnc2Cl)n[nH]c1=O	none
CCOC(=O)[C@]12CCCC=C1N(Cc1cccc3ccccc13)C(=O)[C@H](CC(=O)N1CCCC1)C2	TDP1 cell noCPT 21µM, TDP1 cell CPT inconclusive
CCC(CC)C(=O)N1c2ccccc2C(C)(c2ccccc2)CC1(C)C (stereo not drawn)	TDP1 cell noCPT 23µM, TDP1 cell CPT 18µM (no result: HT1080NT lethal, HT1080 IDH1KD tx, IL1B secr inh)
O=C(Cc1ccccc1)Nc1ccnn1C1CCN(Cc2nccs2)CC1	none
C[C@@H]1CN([C@@H](C)CO)C(=O)CCCn2nncc2CO[C@H]1CN(C)S(=O)(=O)c1cccc(C#N)c1	none
COC[C@H]1CCCN1[C@H]1CS(=O)(=O)N[C@@H]1COCc1ccccc1	none
CC1(C)Cc2c(c(-c3ccco3)nc3sc4c(NCCCO)ncnc4c23)CO1	TDP1 cell noCPT 8.2µM, TDP1 cell CPT 10.3µM
Cc1ccc(CNC(=O)C2c3ccccc3C(=O)N(C)C2c2c[nH]c3ccccc23)o1 (stereo not drawn)	TDP1 cell noCPT 15µM, TDP1 cell CPT 21µM
CN(C)c1cc[n+](/C(C(=S)Nc2ccc(SC(F)F)cc2)=C(/[O-])c2ccccc2)cc1	TDP1 cell noCPT 10µM, TDP1 cell CPT 13µM
Cc1ccc([N+](=O)[O-])cc1NC(=O)Nc1ccc(S(N)(=O)=O)cc1	none
CCOc1ccc(NC(=S)Nc2ccccc2C2CC2)cc1	TDP1 cell noCPT 4.1µM, TDP1 cell CPT 5.8µM
CCOC(=O)C1=C(C)NC(C)=C(C(=O)OCCNC(=O)c2cccnc2)C1c1cccc([N+](=O)[O-])c1 (stereo not drawn)	TDP1 cell noCPT inconclusive, IL1B secr inh -58.7, TDP1 cell CPT 23.1µM
Cc1ccc(NC(=O)COC(=O)c2c[nH]c3ccccc23)cc1C	none
Nc1cc(S(=O)(=O)N2CCOCC2)ccc1Oc1cccc(Br)c1	TDP1 cell noCPT inconclusive, HT1080NT lethal inconclusive, IL1B secr inh -61, TDP1 cell CPT inconclusive
CC(C)Cn1c(N)c(C(=O)CSc2ncccn2)c(=O)n(C)c1=O	TDP1 cell noCPT 10µM, TDP1 cell CPT inconclusive
CCOc1ccc(-n2c(SCC(=O)NC(C)CC)nc3n[nH]c(C)c3c2=N)cc1 (stereo not drawn)	TDP1 cell noCPT 18µM, HT1080NT lethal inconclusive, HT1080 IDH1KD tx inconclusive, TDP1 cell CPT inconclusive
CCOC(=O)[C@@H]1[C@H]2COc3cc(OC)ccc3[C@@H]2N2C(=O)N(c3ccc(OC)cc3)C(=O)[C@@]12C	HT1080NT lethal inconclusive
Cc1cc(-c2ccccc2)cc(-c2ccccc2)[n+]1C	TDP1 cell noCPT 8.2µM, TDP1 cell CPT 10µM
COc1ccc(CNC(=O)c2cc3c(=O)n(C)c4ccccc4c3n2C)cc1	none (no result: HT1080NT lethal, HT1080 IDH1KD tx, IL1B secr inh)

Screens deposited in PubChem BioAssay by National Center for Advancing Translational Sciences (NCATS).
